In the library only some 1.6% were active in any assay of this set; here they are far more common.
PKA-R2B activ: activators of PKA-R2B holoenzyme, primary screen, biochemical, fluorescence polarization, Cy5-IP20, human; 0.079% of 340,000 active; activation, % at 11.4 µM; cAMP-dependent protein kinase catalytic subunit beta (Homo sapiens) + cAMP-dependent …; PKA-R2B holoenzyme dissociation; R2B truncated from residue 108, S112A mutant; 0% DMSO only, 100% 113 µM cGMP;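 active = activation above a cutoff set at the mean over all compounds plus 3 SD, cut at about 18% in these data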;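 note: higher means more holoenzyme dissociation and a rise in polarization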
Target sequence (P31323 whole entry, looked up, other chains not shown, the tested form may be a part): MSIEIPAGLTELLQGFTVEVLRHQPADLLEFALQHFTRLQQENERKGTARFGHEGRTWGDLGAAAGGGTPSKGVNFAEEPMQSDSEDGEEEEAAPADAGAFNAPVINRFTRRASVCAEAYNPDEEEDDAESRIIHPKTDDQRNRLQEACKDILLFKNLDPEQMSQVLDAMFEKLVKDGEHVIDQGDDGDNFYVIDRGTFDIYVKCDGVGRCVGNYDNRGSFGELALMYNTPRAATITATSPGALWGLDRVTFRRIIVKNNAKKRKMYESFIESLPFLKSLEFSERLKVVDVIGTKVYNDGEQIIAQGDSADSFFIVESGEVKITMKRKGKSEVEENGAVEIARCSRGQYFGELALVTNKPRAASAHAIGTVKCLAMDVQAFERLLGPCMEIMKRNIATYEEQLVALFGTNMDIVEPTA
NRP1-CendR mod: modulators of CendR peptide binding to NRP-1, primary screen, biochemical, fluorescence polarization, uHTS; inhibition, % at 25 µM; FAM-RPARPAR peptide binding to NRP-1; 0.85% of 360,000 active;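 active = inhibition or corrected inhibition above about 18%, plus a signal ratio from 0.5 to 1.5, limit read from the data, passing the limit was not always enough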
VLA-4 inh: inhibition in human VLA-4 binding assay, primary screen, VLA-4 allosteric modulator project, MLPCN library, flow cytometry, VLA-4 expressing cells | Integrin alpha-4 (Homo sapiens), P13612 | ligand binding flow cytometry | inhibition, % (about 7 µM as worked out from the volumes in the protocol) | 0.2% of 330,000 active | AID 2557, 2010; in the data active = inhibition above about 50%
ATG4B inh: ATG4B protease inhibitors, primary screen, biochemical, fluorescence, uHTS | Cysteine protease ATG4B (Homo sapiens), Q9Y4P1 | ATG4B cleavage of LC3-PLA2, NBD-HPC fluorescence, 1 h | inhibition, % at 8.33 µM | 0.51% of 340,000 active
PKA-R1A activ: activators of PKA-R1A holoenzyme, primary screen, biochemical, fluorescence polarization, Cy5-IP20, bovine R1A, mouse PKAc | PKA-R1A dissociation; scaled: DMSO 0%, 113 µM cGMP 100% | cAMP-dependent protein kinase type I-alpha regulatory subunit (Bos taurus) + … | activation, % at 11.4 µM | AID 504707, 2011 | 0.083% of 340,000 active;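 active = percent activation above the mean of all tested compounds plus 3 SD, cut at about 19% in these data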;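 note: higher means more PKAc released from R1A so a rise in polarization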
VLA-4 allo CP: retest of VLA-4 allosteric modulators, confirmation, cell-based, cherry-picked plates, U937, HUTS-21 LIBS antibody | U937 cells, HUTS-21 LIBS mAb binding, flow cytometry; LDV ligand present at threefold Kd | 2% of 1,300 active | inhibition, % at 6.7 µM | shares compounds with VLA-4 inh;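 note: 0% = ligand without compound and 100% = no ligand background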
* hit, by the source's call; x = no result given. Cut-off read from the data, not from the text of the source, unless noted: active = inhibition above about 40%; inactive = the rest.

SMILES | PKA-R2B activ | NRP1-CendR mod | VLA-4 inh | ATG4B inh | PKA-R1A activ | VLA-4 allo CP
CN1[C@@H]2CC[C@H]1CC(OC(=O)C1C=Nc3ccccc31)C2 (some centres not stated) | -4.4 | 2.6 | 50.6* | 3.2 | -6.4 | 10.9
COC(=O)C1=C(c2cccc(C#N)c2)C[C@@H]2CC[C@H]1N2C(=O)N1CCC(O)CC1 | 2.0 | 25.1* | 8.0 | 4.2 | 3.7 | x
Cc1cccc(CN2CCCN(Cc3ccc(Cl)cc3)S2(=O)=O)c1 | -1.6 | 7.6 | 44.7 | 5.0 | -0.7 | -1.2
CNC(=O)Oc1cccc2c1OC(C)(C)O2 | -0.5 | 1.0 | x | 0.6 | -3.0 | x
CCOc1cccc(N2C(=O)/C(=C/c3ccco3)C(=O)NC2=S)c1 | -8.4 | -57.4 | -7.6 | 16.1 | 7.7 | x
Cc1cc(Cl)ccc1OCC(=O)O | 6.2 | -11.9 | 55.6* | -2.0 | -10.6 | -2.9
COC(=O)C1C2CC[C@@H](CC1OC(=O)c1ccccc1)N2 (some centres not stated) | -11.4 | -5.7 | 8.3 | -1.9 | -6.8 | -1.4
COC(=O)C1=C(c2ccc(OC)c(OC)c2)C[C@@H]2CC[C@H]1N2C(=O)NCC1CC1 | 9.4 | 11.9 | 0.0 | -9.3 | -11.4 | x
CC(=O)c1ccc2c(c1)C1C(Cl)C(Sc3ccccc3[N+](=O)[O-])CC1C(C(=O)O)N2 (configuration not stated) | -3.0 | 31.2* | 11.4 | 8.9 | 3.4 | x
Nc1cc(Cl)c2nonc2c1[N+](=O)[O-] | -1.0 | -4.0 | 49.6* | 1.1 | -4.3 | 32.3
O=P(O)(Oc1ccccc1)c1ccccc1 | -0.4 | 7.9 | x | -2.5 | -6.1 | x
COc1cccc(O)c1CN1CCCC(C(=O)c2ccccc2SC)C1 (configuration not stated) | 1.4 | 4.6 | 51.3* | 7.8 | -0.9 | -4.1
c1ccc2c(c1)Nc1ccccc1S2 | 6.8 | 7.1 | 54.9* | 0.9 | -4.3 | 12.6
CN1C2CCC1C(C(=O)O)C(OC(=O)c1ccccc1)C2 (configuration not stated) | -2.8 | -2.4 | 35.1 | 4.5 | 2.8 | 3.3
C[C@]12CCC3C(CC[C@H]4C[C@@H](O)CC[C@]34C)C1C[C@@H](O)[C@]2(C)O (some centres not stated) | 0.5 | 28.4* | -3.2 | -4.8 | -8.8 | x
O=C(NCC1=C(c2cccc3ccccc23)C[C@@H]2CC[C@H]1N2Cc1ccco1)c1cccs1 | 4.7 | -8.8 | x | x | -4.5 | x
CCOC(=O)[C@@]1(C#N)C(c2ccc(Cl)c(Cl)c2)[C@H](C(N)=O)N2C=C(C(C)=O)C=C[C@H]21 (some centres not stated) | 10.2 | -55.0 | -6.9 | -16.6 | -3.4 | x
COC1=C(C)C(=O)C2=C(C1=O)C(CO)N1C(C#N)C3CC4C(C1C2N1CCOC41)N3C (configuration not stated) | 7.4 | -4.5 | x | -1.2 | 7.2 | x
COc1ccc(C(=O)OC2C[C@H]3CC[C@@H](C2)N3O)cc1OC (some centres not stated) | -4.0 | 2.6 | -17.6 | -5.5 | 2.0 | 0.6
O=C1CN(O)C(c2ccccc2)=c2cc(Cl)ccc2=N1 | -0.7 | -16.4 | 101.0* | 0.0 | -2.4 | -12.3
O=C(NN=Cc1ccc(N(CCCl)CCCl)cc1)C(=O)c1c[nH]c2ccccc12 | -6.2 | 4.8 | x | -9.8 | -2.9 | x
COc1cccc(C(c2nnnn2Cc2ccccc2)N2CCC3(CC2)C(=O)NCN3c2ccccc2)c1OC (configuration not stated) | x | 3.3 | x | x | x | x
COc1ccc(N2C(=O)C(=O)N(c3ccc(OC)cc3)P2(=O)N(CCCl)CCCl)cc1 | -5.4 | 3.9 | x | 5.6 | -11.3 | x
Cc1ccc(CN2CCCN(Cc3ccc(C)cc3)S2(=O)=O)cc1 | -3.0 | -5.0 | 3.7 | 0.6 | -8.0 | x
Cc1ccc(S(=O)(=O)N[C@@H](CCCCN)C(=O)CCl)cc1 | 7.8 | -13.7 | 52.7* | -1.3 | 10.1 | -6.7
SMILES | PKA-R2B activ | NRP1-CendR mod | VLA-4 inh | ATG4B inh | PKA-R1A activ | VLA-4 allo CP
CN=C1CN(O)C(c2ccccc2)=c2cc(Cl)ccc2=N1 | -3.0 | 1.4 | 13.5 | -1.3 | -3.8 | x
CCOC(=O)c1c(NC(=O)C(c2ccccc2)c2ccccc2)sc2c1C1CCN2CC1 | -5.3 | 0.1 | -4.2 | -4.3 | -2.5 | -3.0
CCOC(=O)C1C(OC(=O)c2ccccc2)CC2CCC1N2C (configuration not stated) | -2.5 | -2.2 | x | -5.7 | 1.0 | x
Cc1ccc(S(=O)(=O)NCCC(=O)Nc2ccc(Cl)cc2C(=O)c2ccccc2)cc1 | 0.2 | 11.6 | 9.8 | 15.8 | 2.7 | x
Cc1cc(-c2cc(C)c(N)c(C)c2)cc(C)c1N | -1.2 | 10.4 | x | -1.5 | 3.1 | x
COC(=O)C1=C(c2ccc(F)cc2OCc2ccccc2)C[C@@H]2CC[C@H]1N2C(=O)NC(C)C | -7.0 | 21.3 | -1.1 | -8.7 | 1.8 | x
O=C1CC2OCC=C3CN4CCC56c7ccccc7N1C5C2C3CC46O (configuration not stated) | x | -9.2 | x | x | x | x
CCOC(=O)[C@]12Cc3cc(C)ccc3[C@H]1N(C1CCCCC1)C(=O)c1cc(OC)ccc12 | x | 1.2 | x | x | x | x
O=C([O-])c1ccc(-[n+]2c(-c3ccccc3)cc(-c3ccccc3)cc2-c2ccccc2)cc1 | -6.3 | 7.0 | 2.0 | -0.3 | -2.4 | x
COC(=O)C1=C(c2cccc(C#N)c2)C[C@@H]2CC[C@H]1N2C(=O)NCCO | 4.2 | 29.0* | 5.6 | -5.5 | 10.2 | x
Cc1ncoc1C(=O)NCC1=C(c2ccc(S(C)(=O)=O)cc2)C[C@@H]2CC[C@H]1N2Cc1ccco1 | 4.0 | -14.1 | x | x | -14.4 | x
Cc1ccc(C2(O)CCN3CCCCC32)cc1 (configuration not stated) | -2.5 | 28.6* | -6.9 | -4.7 | 11.0 | x
Cc1cc(C)cc(N2C(=O)NC(=O)/C(=C\c3cccn3-c3ccccc3)C2=O)c1 | -4.0 | -27.4 | 43.6 | 2.0 | 11.5 | 16.0
CCOC(=O)[C@@]1(C#N)[C@@H]2C=CC(C(N)=O)=CN2[C@@H](C(N)=O)[C@@H]1c1cccc(Cl)c1 | -5.1 | -14.5 | -13.6 | 93.8* | -6.1 | x
CCN(CC)c1ccc(N=Cc2c(O)n(Cc3ccccc3)c(=O)[nH]c2=O)cc1 | -7.9 | -49.0 | -6.9 | -6.1 | -9.0 | -22.4
C/C1=C\[C@@H](C)C/C=C/[C@H]2[C@@H]3O[C@]3(C)[C@@H](C)[C@H]3[C@H](Cc4c[nH]c5ccccc45)NC(=O)[C@]32C(=O)/C=C/C(=O)[C@@H]1O | -5.2 | -3.3 | 69.8* | -10.9 | -8.1 | 36.9
CN1C2CCC1CC(OC(=O)c1cccc(O)c1)C2 (configuration not stated) | -2.2 | 8.0 | x | -23.2 | -0.7 | x
